The target of one assay is Albumin (Bos taurus) (UniProt P02769). As to the kind of experiment: bovine serum albumin binders on microarray, profiling panel, artefact control for SMM control protein annotation, biochemical, small-molecule microarray, Alexa647 label, 635/667 nm fluorescence (AID 1118).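 Note: score merges 667 nm emission intensity and signal-to-noise per printed compound spot.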 To be noted: BSA-A647 binding, fluorescence 635 nm, higher = more signal.
The nature of assay [1]: small-molecule microarray binders of probe aXIP, primary screen, biochemical, NeuroSMM set, 635/667 nm fluorescence (AID 1119).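 Note: probe is the protein aXip251-270 applied at 1 µg/mL to compound-printed slides; binding of probe to printed compounds measured as 667 nm fluorescence plus signal to noise.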 The following applies: higher = more signal, called active from +8 up or from −8 down.
The nature of assay [2]: small-molecule binders of probe aNOTCH3, primary screen, biochemical, small-molecule microarray, 635/667 nm fluorescence (AID 1120).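 Note: probe is a biotin-tagged antibody raised against NOTCH3 rather than NOTCH3 protein; score merges spot fluorescence near 667 nm with spot signal to noise.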 The following applies: higher = more signal.
Assay [3] in a line: small-molecule binders of probe aNOTCH2, primary screen, biochemical, small-molecule microarray, 635/667 nm fluorescence (AID 1121).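 Note: score merges feature fluorescence read at 667 nm with its signal to noise.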 The following applies: higher = more signal.
The target in assay [4] is Carbonic anhydrase 2 (Homo sapiens) (UniProt P00918). The assay is described as follows: CAII small-molecule binders, profiling panel, biochemical, small-molecule microarray, Alexa647-labelled CAII (AID 1122). The following applies: CAII-A647 binding fluorescence, higher = more signal.
A short description of assay [5]: COS7 lysate on small-molecule microarray, probe aHis, 635 nm (AID 1123).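 Note: z-score combines 667nm fluorescence intensity with signal-to-noise per printed compound spot.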 To be noted: COS7 cell lysate, fluorescence, higher = more signal.
The nature of assay [6]: compound binding in COS7 lysate, probe aLAP1, primary screen, cell lysate, small-molecule microarray (AID 1124).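 Note: lysate comes from COS7 cells expressing LAP1 and is applied at 0.3 µg/mL; score merges spot fluorescence near 667 nm with signal-to-noise over triplicate slides.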 To be noted: probe aLAP1, fluorescence, higher = more signal.
The next assay relates to Sam68 (KHDRBS1). As to the kind of experiment: Sam68 small-molecule binders, primary screen, biochemical, small-molecule microarray, 635 nm fluorescence (AID 1125).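 Note: score merges 667 nm channel intensity with signal to noise over triplicate slides.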 To be noted: small-molecule microarray binding, higher = more signal.
Assay [7] concerns Chordin-like protein 2 (CHRDL2). The assay is described as follows: CHRDL2 small-molecule binders, primary screen, biochemical, small-molecule microarray, 635 nm fluorescence (AID 1126).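 Note: printed compound slides probed with Chrdl2 protein at 4 µg/mL for 1 h at 4 C; score merges 667 nm emission intensity with signal to noise over three replicate slides.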 To be noted: small-molecule microarray binding, fluorescence 635 nm; higher = more signal.
Assay [8] has as its target Concanavalin-A (Canavalia ensiformis) (UniProt P02866). As to the kind of experiment: ConA small-molecule binders, primary screen, artefact control for SMM control protein annotation, biochemical, small-molecule microarray, Alexa647 label, 635 nm (AID 1127).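 Note: z combines 667 nm emission intensity with signal-to-noise across three replicate slides.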 The following applies: ConA-A647 binding fluorescence, higher = more signal.

Calls of active or inactive are those of the source.

This note sets out measurements from PubChem BioAssay.

Albumin (Bos taurus), sequence (P02769 whole entry, looked up): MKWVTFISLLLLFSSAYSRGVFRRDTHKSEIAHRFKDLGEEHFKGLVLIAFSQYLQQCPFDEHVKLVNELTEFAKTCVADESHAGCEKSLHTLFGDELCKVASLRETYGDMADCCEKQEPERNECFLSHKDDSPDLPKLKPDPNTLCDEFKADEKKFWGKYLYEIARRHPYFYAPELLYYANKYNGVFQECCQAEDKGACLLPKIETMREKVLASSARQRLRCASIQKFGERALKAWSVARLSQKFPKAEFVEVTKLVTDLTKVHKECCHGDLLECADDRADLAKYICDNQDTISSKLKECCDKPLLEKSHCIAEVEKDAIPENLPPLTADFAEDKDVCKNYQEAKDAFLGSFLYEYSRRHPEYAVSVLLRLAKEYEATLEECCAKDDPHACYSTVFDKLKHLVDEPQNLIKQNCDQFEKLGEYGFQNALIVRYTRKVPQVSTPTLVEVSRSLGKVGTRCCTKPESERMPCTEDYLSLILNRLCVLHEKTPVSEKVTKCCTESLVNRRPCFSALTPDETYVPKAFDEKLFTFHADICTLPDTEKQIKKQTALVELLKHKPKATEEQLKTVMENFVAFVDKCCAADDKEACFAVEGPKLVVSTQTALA
Concanavalin-A (Canavalia ensiformis), sequence (P02866 whole entry, looked up): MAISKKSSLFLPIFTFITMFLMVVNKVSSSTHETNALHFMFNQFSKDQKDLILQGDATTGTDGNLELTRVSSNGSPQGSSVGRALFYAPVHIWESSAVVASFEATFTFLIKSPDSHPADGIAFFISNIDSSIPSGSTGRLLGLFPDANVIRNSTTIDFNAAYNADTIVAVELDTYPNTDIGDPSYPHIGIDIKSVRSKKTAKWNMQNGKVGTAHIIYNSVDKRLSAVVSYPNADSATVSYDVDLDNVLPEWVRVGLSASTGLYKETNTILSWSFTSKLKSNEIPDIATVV

Take `CCCC[C@@H]1C[C@H]1[C@@H](NC(=O)c1cccnc1)c1ccc(-c2ccccc2)cc1`: the composite z-score was -0.294 with Albumin (Bos taurus); -0.306 in assay [2]; -0.174 in assay [3]; -0.357 in [4]; 0.208 in assay [5]; -0.193 in [6]. Also, the composite z-score with Sam68 (KHDRBS1) was -0.0982; in assay [7], -1.56; in assay [8], -0.633. For the same compound, the composite Z-score in assay [1] was -0.0683 (inactive).
Consider `C=C(COC)/C(=C/C[C@@H](OC(=O)c1ccncc1)c1ccc(CO)o1)c1cnc2ccccc2c1`, for which the composite z-score with Albumin (Bos taurus) was 0.516; in [2], 0.412; in assay [3], -0.14; in assay [4] it was 0.951; in assay [5], 0.831; in [6] it was 0.589. For the same compound, the values for the composite z-score (with Sam68 (KHDRBS1); in assay [7]; in [8]) were 1.3, 1.47 and 1.23, respectively. For the same compound, the composite Z-score in [1] is 1.35 (inactive).
For the compound `COc1ccc(C(O)C2C=CC3C(=O)N(c4ccccc4)C(=O)C3N2Nc2ccc(C#N)cc2)c2ccccc12` (stereo not given), the composite z-score stood at 1.07 in the assay with Albumin (Bos taurus); 0.0248 in assay [2]; 0.0847 in assay [3]; 0.734 in assay [4]; 2.48 in [5]; 0.537 in assay [6]. Moreover, the composite z-score in the assay with Sam68 (KHDRBS1) is 1.28; in [7] it was -0.32; in assay [8] it was 1.22. The composite Z-score in [1] is 1.3 (inactive).
In the case of `COCCOC(=O)N1C(=O)[C@@]2(c3cc(C#CC4(O)CCCCCC4)ccc31)[C@H](C(N)=O)[C@H]1C(=O)O[C@H](c3ccccc3)[C@H](c3ccccc3)N1[C@@H]2c1ccccc1OCCO`, the composite z-score with Albumin (Bos taurus) was 0.199; in [2] it was -0.6; in [3] it was -0.219; in assay [4], 0.541; in assay [5], 2; in [6], 0.591. Also, the composite z-score was 1.31 with Sam68 (KHDRBS1), 0.369 in [7] and 0.845 in assay [8]. The composite Z-score in [1] is -0.526 (inactive).
For `O=C1C2C=CC(C(O)c3cc(C(F)(F)F)cc(C(F)(F)F)c3)N(Nc3ccc([N+](=O)[O-])cc3)C2C(=O)N1c1ccccc1` (stereo not given), the composite z-score with Albumin (Bos taurus) was 0.888; in [2] it was 0.37; in assay [3], -0.0523; in [4] it was 0.616; in [5], 2.74; in assay [6] it was -0.0967. For the same compound, the composite z-score was 1.33 with Sam68 (KHDRBS1), -0.298 in assay [7] and 1.15 in [8]. For the same compound, the composite Z-score in [1] was -0.311 (inactive).
With `C=CCNC(=O)[C@H]1[C@@H]2C(=O)O[C@@H](c3ccccc3)[C@@H](c3ccccc3)N2[C@@H](c2ccccc2OCCO)[C@]12C(=O)N(C(=O)OCCOC)c1ccc(C#CC3=CCCCC3)cc12`, the composite z-score with Albumin (Bos taurus) was -0.286; in assay [2], 0.345; in assay [3], 0.148; in [4] it was 0.55; in assay [5] it was 1.33; in [6], 1.01. Further, the composite z-score was 1.3 in the assay on Sam68 (KHDRBS1), 0.51 in [7] and 0.942 in [8]. The composite Z-score in [1] is -0.0127 (inactive).
In the case of `COc1cc2c(cc1O)C(C)N(Cc1cc3c(cc1Br)OCO3)CC2` (stereo not given), the composite z-score was -0.0769 with Albumin (Bos taurus); -0.119 in assay [2]; -0.0924 in assay [3]; 0.887 in assay [4]; 0.578 in assay [5]; 0.349 in [6]. In addition, the composite z-score in the assay with Sam68 (KHDRBS1) is -0.309; in assay [7], -0.55; in [8] it was -0.251. The composite Z-score in assay [1] is 2.1 (inactive).
Regarding `CC(C)(C)OC(=O)CC[C@@]1(C(=O)O)N=C(c2ccc(OCCCO)cc2)O[C@@H]1c1ccccc1CN=[N+]=[N-]`, the composite z-score in the assay with Albumin (Bos taurus) was 0.939; in assay [2], 0.1; in assay [3], 0.046; in assay [4], 0.849; in [5] it was 2.23; in assay [6], 0.312. Further, the composite z-score in the assay with Sam68 (KHDRBS1) is 0.76; in assay [7], -0.309; in assay [8] it was 1.18. Also, the composite Z-score in [1] is 0.242 (inactive).
Regarding `COc1ccc([Si](C)(C)[C@H]2[C@H](CC(=O)N3Cc4ccccc4C[C@H]3CO)O[C@@]3(C(=O)N(Cc4cccc(N5CCCCC5=O)c4)c4ccccc43)[C@@H]2C)cc1`, the composite z-score with Albumin (Bos taurus) was 0.26; in assay [2], -0.0044; in [3], -0.14; in assay [4], 0.498; in assay [5], 0.951; in assay [6], 0.0263. For the same compound, the composite z-score with Sam68 (KHDRBS1) amounted to 0.724; in [7] it was 1.19; in assay [8], 1.05. For the same compound, the composite Z-score in assay [1] is 0.424 (inactive).
For `O=C(CS)NCCCCCCNC(=O)[C@@H]1C[C@@H]2C(=O)N3CCC[C@H]3C(=O)N2[C@@H]1c1cccc(OCCO)c1`, the composite z-score with Albumin (Bos taurus) is 0.848; in assay [2] it was -0.225; in assay [3], 0.0063; in assay [4], 0.635; in [5], 2.81; in [6], -0.0386. In addition, the composite z-score in the assay on Sam68 (KHDRBS1) was found to be 1.3; in assay [7], 0.454; in assay [8], 1.1. In addition, the composite Z-score in assay [1] was -0.19 (inactive).
Regarding `COC(=O)[C@@]1(Cc2ccccc2)[C@H]2c3cc(C(=O)N4CCCC4)n(Cc4cc(F)cc5c4OCOC5)c3C[C@H]2CN1C(=O)c1ccccc1`, the composite z-score is 1.11 with Albumin (Bos taurus); 0.218 in assay [2]; 0.163 in assay [3]; 0.553 in assay [4]; 2.57 in [5]; 0.141 in [6]. For the same compound, the composite z-score in the assay with Sam68 (KHDRBS1) was 0.797; in [7], -0.233; in [8], 0.511. Further, in assay [1], the composite Z-score was 0.143 (inactive).
As to `C=C(COC)/C(=C/C[C@@H](OC(=O)c1ccncc1)c1ccc(OCCO)cc1)c1cnc2ccccc2c1`, the composite z-score with Albumin (Bos taurus) was 0.646; in [2] it was 0.321; in assay [3], -0.0804; in [4], 0.854; in assay [5], 0.514; in [6], 0.39. Moreover, the composite z-score with Sam68 (KHDRBS1) came out at 1.31; in [7], 1.53; in assay [8] it was 1.15. Further, the composite Z-score in assay [1] is -0.41 (inactive).
Turning to `COCCOC(=O)N1C(=O)[C@@]2(c3cc(C#CCNC(N)=O)ccc31)[C@H](C(=O)N1CCCCCCC1)[C@H]1C(=O)O[C@H](c3ccccc3)[C@H](c3ccccc3)N1[C@@H]2c1ccc(O)cc1`, the composite z-score is 0.0763 in the assay with Albumin (Bos taurus); 0.239 in assay [2]; -0.0714 in assay [3]; 0.354 in assay [4]; 0.654 in assay [5]; 0.285 in [6]. Further, the composite z-score in the assay on Sam68 (KHDRBS1) was found to be 1.11; in [7], 0.626; in assay [8] it was 1.03. In addition, the composite Z-score in assay [1] was 0.559 (inactive).
`C=C[C@@H](COC(C)=O)NS(=O)(=O)c1ccc(Br)cc1`: the composite z-score in the assay with Albumin (Bos taurus) was -0.0541; in [2], -0.0728; in assay [3] it was -0.0859; in assay [4] it was 0.28; in assay [5], 0.151; in [6], -0.0973. For the same compound, the values for the composite z-score (in the assay with Sam68 (KHDRBS1); in assay [7]; in [8]) were 0.597, 0.0699 and 0.205, respectively. In addition, the composite Z-score in assay [1] was 0.486 (inactive).
